Each structure is given as a SMILES string. Results filed as inconclusive are left out. Entries that show only a call come without a potency. Activity calls are given as the source filed them. The call rests on the fitted dose curve; in most records, active means well fitted cell-killing curve with a large enough effect; inconclusive means small, poorly fitted or top-dose-only effect; inactive means flat fitted curve, though single readings scatter.

The values that follow come from PubChem BioAssay (NCATS).
Potency means the concentration at half of the fitted maximal effect.

A short description of this experiment: qHTS of pediatric cancer cell lines to identify multiple opportunities for drug repurposing: Primary screen for BT-37 cells (AID 1347094). The note with it: BT-37 viability, CellTiter-Glo luminescence, 48 h; series mostly up to 57.3 µM. An excerpt:
Drug repurposing or repositioning has been offered as a strategy for drug development in oncology programs. This approach has special potential for childhood cancers and other rare or orphan diseases, where the expected return on new drug development has been a disincentive to pharmaceuticals. […] In this project we exploit the poly-pharmacology of drugs to discover new indications via phenotypic screening of a panel of 19 well-characterized cell lines derived from solid tumors seen in children and adolescents. The goal is to identify approved drugs with previously unrecognized anticancer properties that has the potential to reveal new mechanisms and biological processes involved in carcinogenesis or drug resistance. We employed a titration-based paradigm (quantitative high-throughput screening or qHTS), where all compounds were tested at multiple concentrations for their effect on cell viability. Concentration-response curves (CRCs) were derived directly from the primary screen, and both potency and efficacy values were used to identify compounds with robust bioactivity profiles. We screened the NIH Chemical Genomics Center (NCGC) Pharmaceutical Collection (NPC) and Mechanism Interrogation Plate (MIPE) small molecule collections of approved and investigational compounds against these cell lines; and measured metabolically active cells after 48 hours of compound treatment as a proxy for cell viability. […] Assay Submitter: Nathalia J. Martinez, National Center for Advancing Translational Sciences, National Institutes of Health, Rockville, MD, USA; email: natalia.martinez@nih.gov Shen, M et al. Quantitative high-throughput phenotypic screening of pediatric cancer cell lines identifies multiple opportunities for drug repurposing. Oncotarget 2017 Dec 19;9(4):4758-4772. PMID 29435139.
The cells were obtained from University of North Carolina (UNC), Pediatric Preclinical Testing Program (PPT), and Coriell Institute (CI). qHTS cell viability assay: Cells were assayed in growth media at a density of 500-1,000 cells/well. Five microliters of cells were dispensed into 1,536-well, white, solid-bottom, TC-treated plates (Greiner Bio One) using a multidrop dispenser and incubated at 37 degrees C, 5% CO2, under a humidified atmosphere for 5 hours. Twenty-three nanoliters of compounds and controls (neutral control DMSO or positive control bortezomib at final concentration of 2.3 µM) were subsequently transferred by Kalypsys pintool. For primary screens, the MIPE collection was tested at 11-point dilutions (final concentrations range from 0.78 nM to 46 µM) and the NPC collection at 8-point dilutions (final concentrations range from 0.59 nM to 46 µM). Compounds tested in follow-up screens were assayed at 11-point dilutions. Cells were incubated for 48 hours, followed by addition of 3 µL of CellTiter-Glo (Promega). After a 15 min incubation at room temperature, samples were analyzed for luminescence intensity using a ViewLux High-throughput CCD imager equipped with clear filters.
On the technique in general: Quantitative high-throughput screening tests each substance at several concentrations.
As for `CN1CC[C@]23c4c5ccc(O)c4O[C@H]2[C@@H](O)CC[C@H]3[C@H]1C5`, the Potency entry was “inactive”.

As for `CCCCC/C=C\C/C=C\C/C=C\C/C=C\CCCC(=O)NCC(=O)O`, the Potency entry was “inactive”. `CC(C)=CC1C(C(=O)OCN2C(=O)C3=C(CCCC3)C2=O)C1(C)C` (stereo not given): the Potency entry is “inactive”. For `NNc1ccccc1`, the Potency entry is “inactive”. For `CC(C)(N)Cc1ccccc1Cl` the value was “inactive”; for `O=C1CN=C(c2ccccc2)c2cc([N+](=O)[O-])ccc2N1`, “inactive”; for `O=C(N/N=C/c1ccc([N+](=O)[O-])o1)c1cc([N+](=O)[O-])cc([N+](=O)[O-])c1O`, “inactive”.

Consider `CC(C)NC(C)C`, for which the Potency entry is “inactive”. For `Cc1ncsc1CCCl` the value was “inactive”; for `Nc1ccc([As](=O)(O)O)cc1`, “inactive”; for `COP(=S)(OC)Oc1ccc(S(=O)(=O)N(C)C)cc1`, “inactive”. On to `CN1C(=O)COc2c(C(=O)NC3CN4CCC3CC4)cc(Cl)cc21` (stereo not given), for which the Potency result is “inactive”.

`C=CCC1(C(C)CC)C(=O)NC(=O)NC1=O` (stereo not given): the Potency result was “inactive”. For `C#C[C@]1(O)CC[C@H]2[C@@H]3CCC4=CC(=O)CC[C@]4(C)[C@H]3CC[C@@]21C`, the Potency entry was “inactive”. On to `CC(Cc1ccccc1)N(C)Cc1ccco1` (stereo not given), for which the Potency result was “inactive”. For `C[C@@H](N)[C@@H](O)c1ccccc1` the value was “inactive”; for `COc1cc(CC(C)N)cc(OC)c1OC` (stereo not given), “inactive”; for `CNC(C)(C)Cc1ccccc1`, “inactive”. For `C[C@](O)(CS(=O)(=O)c1ccc(F)cc1)C(=O)Nc1ccc(C#N)c(C(F)(F)F)c1`, the Potency is 19.3 µM (active). For `CCCN(CCC)C(=O)Cc1c(-c2ccc(Cl)cc2)nc2ccc(Cl)cn12`, the Potency entry is “inactive”. Turning to `COc1c2c(cc3c1OCO3)CCN(C)C2`, the Potency entry was “inactive”. With `CC(=O)C1CCOC1=O` (stereo not given), the Potency entry was “inactive”. Take `COc1cccc2c1C(=O)c1c(O)c3c(c(O)c1C2=O)C[C@@](O)(C(=O)CO)CC3OC1CC(N2CCOC(OC)C2)C(O)C(C)O1` (stereo not given in full): the Potency is 0.0276 µM (active).

Consider `C[C@]12CCC(=O)C=C1CC[C@@H]1[C@@H]2CC[C@@]2(C)[C@H]1CC[C@]2(C)O`, for which the Potency entry was “inactive”.

On to `CN1C(=O)NC(=O)C(C)(C2=CCCCC2)C1=O` (stereo not given), for which the Potency result is “inactive”. For the compound `C[N+]1(CCF)[C@@H]2CC[C@H]1CC(OC(=O)C(O)(c1ccccc1)c1ccccc1)C2` (stereo not given in full), the Potency entry was “inactive”.

Regarding `COc1cccc(C(=O)CCN[C@@H](C)[C@H](O)c2ccccc2)c1`, the Potency result was “inactive”. For `CC(C)c1c(CN(C)C(C)Cc2ccccc2)n(C)n(-c2ccccc2)c1=O` (stereo not given), the Potency entry is “inactive”. Regarding `C=C(C)[C@H]1CN[C@H](C(=O)O)[C@H]1CC(=O)O`, the Potency entry is “inactive”. For `CC1(C)C(C=C(Cl)Cl)C1C(=O)OC(C#N)c1cccc(Oc2ccccc2)c1` (stereo not given) the value was “inactive”; for `C#CC(O)(C=CCl)CC` (stereo not given), “inactive”. With `COc1cccc([C@@]2(O)CCCC[C@@H]2CN(C)C)c1`, the Potency entry is “inactive”. In the case of `CN1CCC(O)(c2ccc(F)cc2)C(C(=O)c2ccc(F)cc2)C1` (stereo not given), the Potency result was “inactive”.

For the compound `COC(=O)C(Cl)C(=O)OC`, the Potency entry is “inactive”. With `O=c1oc2ccccc2c(O)c1Cc1c(O)c2ccccc2oc1=O`, the Potency entry is “inactive”. Turning to `CCN[C@@H](C)Cc1ccccc1`, the Potency entry is “inactive”. `CCC(C)(C)c1ccc(O)cc1`: the Potency entry was “inactive”. In the case of `CC(C)C[C@H](CN)CC(=O)O` it was “inactive”.

For `C[C@]12CC[C@@H]3c4ccc(OC(=O)N(CCCl)CCCl)cc4CC[C@H]3[C@@H]1CC[C@@H]2O`, the Potency entry is “inactive”. In the case of `C=CCN1C[C@H](C)N([C@H](c2ccc(C(=O)N(CC)CC)cc2)c2cccc(OC)c2)C[C@H]1C`, the Potency entry is “inactive”.
